# Hits are enriched below; roughly 19% of the tested compounds scored in any of these assays.
# TDP1 cell noCPT: qHTS for Inhibitors of human tyrosyl-DNA phosphodiesterase 1 (TDP1): qHTS in cells in absence of CPT. Potency, µM (titrated, usually from 46.2 µM), without a hit: top-dose activity change, negative = growth inhibition, actives largely listed as inhibitors. actives 15% (n = 420,000). DT40 Tdp1-/- hTDP1 cells, no CPT, ATP luminescence, 48 h. AID 686978, 2013; note: potency is the fitted concentration of half-maximal effect; nearly all actives have a fitted effect of over 55% in size
#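 Chicken DT40 Tdp1-/- cells stably complemented with human TDP1 were seeded at 400 cells/well with DMSO in place of 20 nM camptothecin. After compound pinning, cells grew at least 48 hr at 37 °C; viability read by CellTiter-Glo luminescence.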
# IL-1B inflam inh: qHTS for Inhibitors of Inflammasome Signaling: IL-1-beta AlphaLISA Primary Screen | THP-1 LPS/ATP IL-1B secretion, AlphaLISA, 16 h; stronger effect = lower value | activity change, % at 57.5 µM | actives 4.7% (n = 360,000); in the data active = activity change below about -50%; inconclusive = mostly about -30% to -49%
#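 Secreted IL-1B measured by AlphaLISA bead assay after 16 h compound exposure of THP-1 cells; compounds (final up to 57.5 uM) added 1 h before LPS (250 ng/mL) and ATP (1.25 mM) stimulation; lower signal means less secretion.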
# HT1080 IDH1KD tx: qHTS for induction of synthetic lethality in tumor cells producing 2HG: qHTS for the HT-1080-IDH1KD cell line; Potency, µM (doses to about 46.1 µM), for inactives: at the highest dose activity, negative = toxicity, most hits filed as cytotoxic; actives 2% (n = 360,000); HT-1080 IDH1 knockdown viability, ATP luminescence, 48 h; AID 686971, 2013;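 note: potency is the fitted concentration of half-maximal effect; 0% = DMSO wells and -100% = cell-free medium wells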
#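 IDH1KD HT-1080 cells, 750/well, RPMI + 5% FBS; compound pinned after 2 h settling; 48 h, 37 °C; CellTiter-Glo luminescence; % activity normalised to DMSO and no-cell wells; curves fitted, classed by r2 and efficacy.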
# HT1080-NT tox: qHTS for induction of synthetic lethality in tumor cells producing 2HG: qHTS for the HT-1080-NT fibrosarcoma cell line | HT-1080-NT fibrosarcoma viability, CellTiter-Glo ATP luminescence, 48 h | Potency, µM (doses to about 46.1 µM), without a hit: at the highest dose activity, negative = less viability, hits mostly cytotoxic | actives 1.6% (n = 360,000) | AID 686970, 2013;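 note: NT is the 2HG producing partner of a matched IDH1 knockdown line; potency is the fitted concentration of half-maximal effect; 0% = DMSO-treated cells and -100% = media-only wells without cells; nearly all actives have a fitted effect of over 55% in size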
#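 Compounds were tested in concentration-response format on HT-1080-NT cells for 48 hours at 37 degrees C. Cell viability came from CellTiter-Glo luminescence; curves were classified by r2, response magnitude and activity.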
# DT40 TDP1 CPT: qHTS for Inhibitors of human tyrosyl-DNA phosphodiesterase 1 (TDP1): qHTS in cells in presence of CPT; AID 686979, 2013; actives 12% (n = 420,000); chicken DT40 Tdp1-/-;hTDP1 cells + 20 nM CPT, ATP luminescence, 48 h; Potency, µM (top dose mostly 46.2 µM), without a hit: top-dose activity change, negative = growth inhibition, actives largely listed as inhibitors; note: potency is the fitted concentration of half-maximal effect; nearly all actives have a fitted effect of over 55% in size
#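 Chicken DT40 Tdp1-/- cells complemented with human TDP1, 400 cells/well, exposed to compounds plus 20 nM camptothecin for at least 48 h at 37 C; viability read as ATP content by CellTiter-Glo luminescence.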
# Starred values were filed as active, the others as inactive; ? = inconclusive; · = not tested or not shown; [ ] = dose if it differs, or a comment. Unless noted, calls come from the whole dose curve; as a rule, active = well fitted curve in the direction sought with a large enough effect; inconclusive = small, poorly fitted or top-dose-only effect, or another doubt; inactive = no such curve, though single readings can be large; an effect the other way counts as inactive or inconclusive. Unless noted, % is set by controls: 0 for no effect and ±100 for the full control effect.
SMILES,TDP1 cell noCPT,IL-1B inflam inh,HT1080 IDH1KD tx,HT1080-NT tox,DT40 TDP1 CPT
CC(C)(Oc1ccc(Cl)cc1)C(=O)O,?,7.3,7.9%,36.6%,-5.8%
COc1ccc(-c2cc(C(=O)N3CCN(c4ccccc4O)CC3)c3ccccc3n2)cc1OC,18.4µM*,?,-29.3%,-27.1%,?
Cc1cc(C)cc(NC(=O)C2CCCN(c3nc(C)cc(C)n3)C2)c1 (configuration not stated),-13.1%,11.8,-4.6%,1.3%,-2.3%
COc1ccc(S(=O)(=O)N2CCOCC2)cc1NC(=O)CN(C)Cc1c(F)cccc1Cl,20.6µM*,-65.7*,-7.6%,-9.5%,?
Cn1nnnc1SCCNCc1ccccc1OCc1ccccc1Cl,13µM*,-50.4*,-15.5%,?,?
C/C(=N\Nc1nc2ccccc2s1)c1cccs1,?,-83.3*,?,?,?
CCOC(=O)c1cc(-c2ccccc2)n(CC(=O)Nc2ccc(OC)c(OC)c2)c1C,?,26.6,-1.9%,-1.9%,?
CSc1nc(C(C)C)ccc1CNC(=O)CC(C)c1ccccc1 (configuration not stated),23.1µM*,18.0,-12.0%,-4.1%,-25.2%
CCN1CCN(C(=O)c2cc(COc3ccc(C(C)=O)cc3OC)on2)CC1,-3.4%,12.2,23.8%,21.8%,2.8%
COc1cccc(CNC(=O)C2CCCN(c3cnccn3)C2)c1 (configuration not stated),-25.4%,9.5,18.8%,-11.9%,-8.2%
COc1ccc(N2CCN(S(=O)(=O)c3ccc(F)c(C(=O)Nc4ccccc4Cl)c3)CC2)cc1,8.2µM*,·,·,·,7.31µM*
O=C(Nc1cc(OC(=O)C(F)(F)F)c2nonc2c1OC(=O)C(F)(F)F)C(F)(F)F,11.2µM*,·,·,·,10µM*
Cc1ccc2nc(-c3ccc(SCC(=O)N4CCc5ccccc54)nc3)[nH]c2c1,13µM*,20.8,-0.2%,3.2%,?
CCCSc1ccc([C@@H]2[C@H]3C(=O)N(CC)C(=O)[C@H]3[C@]3(C(=O)OC)CCCN23)cc1,?,5.4,1.1%,5.5%,?
COc1ccc(OC)c(NC(=O)c2cc(S(=O)(=O)N(C)C)ccc2N2CCCC2)c1,-27.7%,1.8,2.0%,-6.3%,-29.4%
Cc1nc2c(cnn2-c2ccccc2Cl)c(=O)n1-c1ccc(C(C)C)cc1,20.6µM*,17.4,-16.0%,-0.3%,?
Cc1c(C(=O)NN2CCN(C)CC2)cccc1[N+](=O)[O-],6.4%,11.9,-7.3%,-1.9%,0.7%
CCOc1ccc(C2N(c3ccc(F)cc3)C(=O)C3CCCN32)cc1OC (configuration not stated),13.4%,8.4,0.3%,2.9%,3.6%
O=C(CCc1nc(-c2ccccc2Cl)no1)NC1CCCC1,?,1.0,12.1%,18.2%,0.4%
CSc1ccc(Cn2c(C)c(C(=O)NCCC#N)sc2=O)cc1,-26.2%,-9.8,?,-5.3%,-11.4%
Fc1cccc(CSc2nc(NCCc3ccccc3)c3ccccc3n2)c1,23.1µM*,·,·,·,16.4µM*
O=C(O)/C=C/c1ccc(S(=O)(=O)Nc2ccc(C(=O)NCC(=O)O)cc2)cc1,-11.6%,25.0,3.1%,-1.3%,1.8%
CCOc1ccc(OCc2cccc(C(=O)O)c2)cc1,8.2µM*,8.4,7.94µM*,7.94µM*,14.6µM*
Cn1nc(NC(=O)C(F)(F)F)c2ncc(-c3ccccc3)nc21,?,-20.4,-3.5%,-7.6%,8.0%
COc1ccccc1NC(=O)CN1CCN(CC(=O)Nc2ccc3c(c2)OCCO3)CC1,?,-29.2,7.8%,6.1%,?
COc1ccc([C@H]2/C=C\CN(S(=O)(=O)c3ccc(C)cc3)[C@@H](C)C(=O)N2Cc2ccc(F)cc2)cc1,?,26.0,4.1%,0.5%,18.4µM*
